About 1,600 (0.52%) of roughly 310,000 compounds were called active. Many of the other results were omitted from the sample, so actives are more common in it than they were. Unmarked numbers belong to inactive results.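 The calls were made as follows: active = activation above the mean of controls blocked by dofetilide plus 5 SD; inactive = the rest.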

This assay deals with Voltage-gated inwardly rectifying potassium channel KCNH2 (Homo sapiens) (UniProt Q12809). The assay is described as follows: compounds relieving dofetilide block of hERG – cell-based, CHO-hERG, FluxOR thallium flux, dofetilide IC70, primary screen (AID 1511).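 Also: thallium influx through hERG after potassium depolarization seen as dye fluorescence rise.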 Conditions: dofetilide IC70 present, at 10 µM, stronger effect = higher value. In general terms: hERG is a cardiac potassium channel; its block is linked to QT prolongation.
Sequence of Voltage-gated inwardly rectifying potassium channel KCNH2 (Homo sapiens) (Q12809 whole entry, looked up): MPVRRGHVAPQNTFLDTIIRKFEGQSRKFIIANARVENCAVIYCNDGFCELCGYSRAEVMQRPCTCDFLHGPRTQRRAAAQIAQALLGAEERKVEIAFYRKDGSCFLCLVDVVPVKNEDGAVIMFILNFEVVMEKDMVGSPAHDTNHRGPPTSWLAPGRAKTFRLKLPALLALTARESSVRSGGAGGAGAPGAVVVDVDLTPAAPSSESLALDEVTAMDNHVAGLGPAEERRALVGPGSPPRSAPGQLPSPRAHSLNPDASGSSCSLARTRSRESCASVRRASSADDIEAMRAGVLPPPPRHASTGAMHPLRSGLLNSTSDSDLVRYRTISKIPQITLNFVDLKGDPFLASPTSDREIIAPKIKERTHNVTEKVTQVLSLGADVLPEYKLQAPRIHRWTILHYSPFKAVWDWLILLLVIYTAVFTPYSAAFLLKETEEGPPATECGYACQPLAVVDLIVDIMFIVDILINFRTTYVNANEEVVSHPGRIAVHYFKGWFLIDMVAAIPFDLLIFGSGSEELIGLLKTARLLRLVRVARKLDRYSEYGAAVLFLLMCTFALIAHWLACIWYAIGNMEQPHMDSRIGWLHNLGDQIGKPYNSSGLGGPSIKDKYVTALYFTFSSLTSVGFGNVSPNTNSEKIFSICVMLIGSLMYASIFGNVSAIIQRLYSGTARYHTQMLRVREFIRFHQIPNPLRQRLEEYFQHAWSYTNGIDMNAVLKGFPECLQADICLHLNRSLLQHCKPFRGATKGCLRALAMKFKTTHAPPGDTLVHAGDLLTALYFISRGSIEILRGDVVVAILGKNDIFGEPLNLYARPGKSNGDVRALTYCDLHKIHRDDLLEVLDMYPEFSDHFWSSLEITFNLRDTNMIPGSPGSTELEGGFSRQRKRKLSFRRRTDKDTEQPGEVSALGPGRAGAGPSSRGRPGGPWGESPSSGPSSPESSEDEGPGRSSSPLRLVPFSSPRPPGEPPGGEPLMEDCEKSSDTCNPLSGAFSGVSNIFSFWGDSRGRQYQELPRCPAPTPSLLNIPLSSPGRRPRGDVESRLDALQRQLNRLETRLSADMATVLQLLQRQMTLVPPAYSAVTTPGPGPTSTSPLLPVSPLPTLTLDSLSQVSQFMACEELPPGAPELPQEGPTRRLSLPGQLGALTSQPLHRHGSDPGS
Consider `O=C(Cn1c(=O)sc2ccccc21)Nc1nc2c(s1)CCCC2`, for which the activation (rescue from dofetilide block), less the hit threshold was -3.68%.
As for `Cc1ccc(NC(=O)CSc2nnc(CNC(=O)c3ccccc3F)o2)cc1Cl`, the activation (rescue from dofetilide block), less the hit threshold was -8.43%.
The result for `Oc1c(Cl)cc(Cl)cc1/C=N/c1ncn[nH]1` reads 15.4% (active).
The value for `CCOC(=O)Cc1cc(=O)[nH]c(=O)[nH]1` was -4%.
The value for `CCOC(=O)c1cccc(NC(=O)CN(c2ccc(C)cc2)S(=O)(=O)c2c(C)noc2C)c1` was -0.14%; that for `COc1ccc(CNC(=O)C(C)n2nc(C)c3c(C)n(-c4ccccc4)nc3c2=O)c(OC)c1` (configuration not stated) was -10.8%.
In the case of `Cc1cc(=O)oc2c1c(C)nn2-c1ccc(Cl)cc1`, the activation (rescue from dofetilide block), less the hit threshold is -1.68%.
On to `O=C(NCC1CC1)c1onc(CSc2ccccc2)c1C(=O)NCC1CC1`, for which the activation (rescue from dofetilide block), less the hit threshold was -9.81%.
Regarding `CCCC(C(=O)N1CCOCC1)N1C(=O)C2C3C=CC(C3)C2C1=O` (configuration not stated), the activation (rescue from dofetilide block), less the hit threshold is 4.64% (active).
The value for `CC(=O)Nc1ccc(NC(=O)CSc2nnnn2C2CCCCC2)cc1` was -7.91%; that for `COc1ccc2c(c1)OC(O)(C(F)(F)C(F)F)CC2=O` (configuration not stated) was -2.37%; that for `CCCN(C(=O)CSc1nnnn1C)c1c(N)n(Cc2ccccc2)c(=O)[nH]c1=O` was -7.93%.
The value for `O=C(O)c1ccc(Cn2c(=S)[nH]c3cc(Cl)ccc3c2=O)cc1` was -3.87%; that for `CC1CC(C)CN(C(=O)CSc2ccsc2[N+](=O)[O-])C1` (configuration not stated) was -2.19%; that for `Oc1ccc2ccccc2c1N=Nc1nccs1` was 29.7% (active).
As for `O=C(O)c1cccc(N2C(=O)Nc3ccccc3N2O)c1`, the activation (rescue from dofetilide block), less the hit threshold was 5.69% (active).
With `O=C1Nc2cc(Cl)c(Cl)cc2N(O)N1c1ccccc1Cl`, the activation (rescue from dofetilide block), less the hit threshold was -11.3%.
Regarding `Cc1cc(NC(=O)CSc2nc3ccccc3n2CC(C)C)no1`, the activation (rescue from dofetilide block), less the hit threshold was -8.27%.
The result for `CCCN(CCC)S(=O)(=O)c1ccc(C(=O)NNC(=O)c2cc(OC)c(OC)c(OC)c2)cc1` reads -5.35%.
The result for `O=C1CCCC2=C1C(c1ccccc1)n1c(s/c(=C/c3cccc(F)c3)c1=O)=N2` (configuration not stated) reads 5.71% (active); that for `O=C1c2cccnc2C(=O)N1Cc1cccs1`, -8.43%.
The result for `CCN(CC)CCCNC(=O)c1c(O)c2cc(F)cc3c2n(c1=O)C(C)CC3` (configuration not stated) reads -2.1%.
For `O=C(COC(=O)c1cc(S(=O)(=O)N2CCCCC2)ccc1Cl)NCc1ccco1`, the activation (rescue from dofetilide block), less the hit threshold was -13.9%.
Regarding `COCCCNC(=O)[C@H]1N2C(=O)c3ccccc3C2SC1(C)C` (some centres not stated), the activation (rescue from dofetilide block), less the hit threshold was -7.64%.
The value for `Cc1cccc(S(=O)(=O)N2CN(CC3CCCO3)c3nc4ccccc4nc32)c1` (configuration not stated) was -10.3%; that for `O=C(CN1CCN(S(=O)(=O)c2cc(Cl)ccc2Cl)CC1)c1ccc(O)c(O)c1` was -1.99%.
With `C[N+](C)(C)CCNC(=O)c1c(O)c2c([nH]c1=O)CCCC2`, the activation (rescue from dofetilide block), less the hit threshold is 4.89% (active).
The value for `CC(C)CCNC(=O)C1CCC(CNc2c(N3CCC(C)CC3)c(=O)c2=O)CC1` (configuration not stated) was -6.27%; that for `Cc1ccc(NC(=O)CCC(=O)c2ccc(Br)cc2)cc1` was 1.34%.
Take `CCc1ccc(NC(=O)C(=O)N/N=C(\C)CC(=O)NCCOC)cc1`: the activation (rescue from dofetilide block), less the hit threshold is 6.83% (active).
The result for `CCC(C(=O)NC1CCCC1)N(C(=O)Cn1nnc(-c2ccc(C)o2)n1)c1ccc(OC)c(OC)c1` (configuration not stated) reads -1.5%.
Consider `O=C(NC(=S)NC1CCCCC1)c1ccc(Cl)cc1`, for which the activation (rescue from dofetilide block), less the hit threshold was -1.76%.
The value for `Cc1ccc(/C=N/NC(=O)c2cc3ccccc3cc2O)o1` was 41.5% (active); that for `CCOC(=O)/C=C/C(=O)OCC(=O)NC(c1ccccc1)c1ccccc1` was -0.47%.
With `O=C(C1CCCN1S(=O)(=O)c1ccc(Br)cc1)N1CCOCC1` (configuration not stated), the activation (rescue from dofetilide block), less the hit threshold was -0.78%.
The value for `Cc1ccc(NC(=O)c2cc([N+](=O)[O-])ccc2Cl)c(O)c1` was -3.14%; that for `CCCCn1c(N)c(N(CCOC)C(=O)c2sc3ccccc3c2Cl)c(=O)[nH]c1=O` was -2.36%; that for `Cc1ccc(NNC(=O)c2c(F)cccc2Cl)cc1Cl` was -7.77%.
The value for `O=C(CN(CC1CCCO1)C(=O)CNS(=O)(=O)c1ccc(F)cc1)NCc1ccco1` (configuration not stated) was 4.78% (active); that for `COC(=O)C(C)N=Cc1ccccc1` (configuration not stated) was -14%; that for `O=C(O)CCCCOn1ccnc1` was -8.74%.
The value for `CCCNC(=O)COc1coc(CN2CCN(Cc3ccccc3)CC2)cc1=O` was -2.43%; that for `Cc1onc(-c2ccc(Cl)cc2)c1-c1ccnn1S(=O)(=O)c1ccc(Cl)cc1` was -7.23%.
As for `CSc1ncccc1C(=O)Nc1nc2ccc(F)cc2s1`, the activation (rescue from dofetilide block), less the hit threshold is -5.7%.
For `CC1CCCCC1NC(=O)c1cn(C)c2ccc(S(=O)(=O)N3CCOCC3)cc2c1=O` (configuration not stated), the activation (rescue from dofetilide block), less the hit threshold is -5.24%.
`Cn1c(SCC(=O)N2CCOCC2)nnc1-c1ccc(NC(=O)c2ccccc2F)cc1`: the activation (rescue from dofetilide block), less the hit threshold was 6.37% (active).
The value for `CCOC(=O)N1CCC(NC(=O)c2ccc3nc(N4CCOCC4)sc3c2)CC1` was -5.7%.

The values are drawn from PubChem BioAssay AID1511 (Johns Hopkins Ion Channel Center, 2009).
